Experiment [1] is described as follows: qHTS assay to identify small molecule agonists of the sonic hedgehog signaling (Shh) pathway (AID 1259368; calls by dose curve;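 further: NIH/3T3-derived 3T3Gli1-Luc cells carrying a stable Gli1-driven firefly luciferase reporter; series mostly up to about 92 µM; nearly all actives have a fitted effect of over 15% in size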). An outline of the steps:
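NIH/3T3-derived 3T3Gli1-Luc cells with stably integrated Gli1-driven firefly luciferase, 2,000 cells/well, compounds added after 4 hr. Incubated 24 hr at 37C, 5% CO2; luminescence read after 30 min with luciferase reagent at room temperature.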
(In qHTS, concentration-response curves come from the screen itself.)

A short description of experiment [2]: qHTS assay to identify small molecule agonists of the androgen receptor (AR) signaling pathway in the presence of an antagonist - cell viability counter screen (AID 1259379).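 Further: MDA-kb2 human breast cancer cells carrying an MMTV luciferase reporter; series mostly up to about 92 µM; nearly all actives have a fitted effect of over 25% in size.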 Summed up: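 MDA-kb2 cells (MMTV-luciferase, AR/GR), 3,000/well, 5 h attachment, then 3.0 µM nilutamide (final) and compounds at 15 concentrations. Viability by CellTiter-Fluor fluorescence after 16 h at 37 °C, 0% CO2, in the reporter wells.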

A short description of experiment [3]: qHTS assay to identify small molecule agonists of the estrogen receptor beta (ER-beta) signaling pathway - cell viability counter screen (AID 1259380). Further: nearly all actives have a fitted effect of over 30% in size. An outline of the steps: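 ER-beta-UAS-bla HEK293T cells in medium with 2% charcoal-stripped FBS, pre-incubated 6 hr, then treated 16 hr at 37C. Cytotoxicity read in the same wells by CellTiter-Glo luminescence after 30 min at room temperature.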

A short description of experiment [4]: qHTS assay to identify small molecule antagonists of the estrogen receptor beta (ER-beta) signaling pathway - cell viability counter screen (AID 1259382).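 Further: HEK293T cells carrying ER-beta-UAS-bla reporter stimulated with estradiol; series mostly up to about 92 µM; nearly all actives have a fitted effect of over 55% in size.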 An outline of the steps:
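ER-beta-UAS-bla HEK293T cells in 2% charcoal-stripped FBS medium, treated with compound plus 1 nM 17-beta-estradiol for 16 h at 37C. Viability read by CellTiter-Glo luminescence after 30 min at room temperature in the same wells.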

Experiment [5] has as its target Estrogen receptor (Homo sapiens) (UniProt P03372). The experiment can be described thus: qHTS assay to identify small molecule agonists of the estrogen receptor alpha (ER-alpha) signaling pathway in the presence of an antagonist (AID 1259383; calls by dose curve; further: top concentration of the series differs between compounds; nearly all actives have a fitted effect of over 15% in size). Summed up: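 VM7Luc4E2 cells express endogenous full-length ER-alpha with an ERE-luciferase reporter and were hormone-deprived for 5 days. Compounds at 15 concentrations were added with 10.0nM ICI-182,780 for 22hr at 37C. Luminescence was read with ONE-Glo.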

Experiment [6] is described as follows: qHTS assay to identify small molecule agonists or antagonists of the thyroid stimulating hormone receptor (TSHR) signaling pathway - wild type cell line counter screen (AID 1259384; calls by dose curve). Summed up:
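Counter screen in untransfected Hek293: compounds (15-point titration, triplicate) plus phosphodiesterase inhibitor Ro20-1724 added after 18 h plating; 30 min RT. Intracellular cAMP via competitive d2/cryptate immunoassay, 1 h incubation.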

The target of experiment [7] is Thyrotropin receptor (Homo sapiens) (UniProt P16473). The experiment can be described thus: qHTS assay to identify small molecule antagonists of the thyroid stimulating hormone receptor (TSHR) signaling pathway (AID 1259385; calls by dose curve; further: nearly all actives have a fitted effect of over 20% in size). Summed up:
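Antagonist mode: compound-treated TSHR-expressing HEK293 cells were stimulated with 1.5 ng/mL TSH (final) in presence of Ro20-1724 for 30 min at RT. HTRF cAMP detection after 1 h; each compound tested at 15 concentrations, triplicate.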

The nature of experiment [8]: qHTS assay to identify small molecule agonists of the estrogen receptor alpha (ER-alpha) signaling pathway in the presence of an antagonist - cell viability counter screen (AID 1259386).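 Further: series mostly up to about 92 µM; cells exposed to compounds for 22 h at 37 °C before the viability read; nearly all actives have a fitted effect of over 30% in size.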 An outline of the steps:
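Cell viability in VM7Luc4E2 cells (endogenous full-length ER-alpha) measured by CellTiter-Fluor fluorescence in the same wells as the luciferase screen. Cells pre-cultured 5 days in charcoal-stripped serum, then treated 22 h with compounds at 15 concentrations plus 10.0nM ICI-182,780.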

Experiment [9] addresses Progesterone receptor (Homo sapiens) (UniProt P06401). The experiment can be described thus: qHTS assay to identify small molecule agonists of the progesterone receptor (PR) signaling pathway (AID 1346784; calls by dose curve; further: nearly all actives have a fitted effect of over 30% in size). An outline of the steps:
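Using charcoal-stripped serum (2%) to limit endogenous steroids, PR-UAS-bla HEK 293T cells received compounds for 16 hr at 37C after 6 hr plating; beta-lactamase FRET fluorescence was recorded following 2 hr substrate loading at room temperature.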

The target is the same in experiment [10]. Kind of experiment: qHTS assay to identify small molecule antagonists of the progesterone receptor (PR) signaling pathway (AID 1346795; active means well fitted inhibition curve with a large enough effect in the signal ratio in the repeat runs, not every such curve was filed as active; the % refers to the signal ratio; further: potency means the concentration at half of the fitted maximal effect). An outline of the steps: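 Inhibition of R5020-induced (1 nM final) beta-lactamase reporter signal in PR-UAS-bla HEK293T cells was scored by FRET fluorescence after overnight (16 hr) compound treatment.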
Experiment [11] in a line: qHTS assay to identify small molecule antagonists of the progesterone receptor (PR) signaling pathway - cell viability counter screen (AID 1346798). Further: series mostly up to about 92 µM; nearly all actives have a fitted effect of over 50% in size. An outline of the steps: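 ATP content as viability readout: CellTiter-Glo luminescence, 30 min room temperature, in PR-UAS-bla HEK293T cells after 16 hr compound/R5020 treatment at 37C and 5% CO2.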
A short description of experiment [12]: qHTS assay to identify small molecule agonists of the TGF-beta/Smad signaling pathway (AID 1346859; active means well fitted activation curve with a large enough effect in the signal ratio in the repeat runs, not every such curve was filed as active; the % refers to the signal ratio; further: series mostly up to about 77 µM). Summed up: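 Stable Smad binding element-beta-lactamase HEK 293T cells; 5 hr compound exposure at 37 C under 5% CO2; 2 hr room-temperature substrate step; fluorescence excited at 405 nm, collected at 460 nm and 530 nm.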
For experiment [13], the target named is Thyrotropin-releasing hormone receptor (Homo sapiens) (UniProt P34981). Kind of experiment: qHTS assay to identify small molecule antagonists of the thyrotropin-releasing hormone receptor (TRHR) signaling pathway (AID 1346877; active means well fitted inhibition curve with a large enough effect in the repeat runs, not every such curve was filed as active; further: series mostly up to about 51 µM). An outline of the steps:
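TRHR-expressing HEK293 cells loaded with calcium dye for 2 h at 37 C; compounds pre-incubated 5 min at room temperature before TRH challenge at 1 nM final. Intracellular calcium fluorescence read kinetically for 3 min; 15 concentrations in triplicate.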

The nature of experiment [14]: qHTS assay to identify small molecule antagonists of the sonic hedgehog signaling (Shh) pathway (AID 1259369; calls by dose curve; further: nearly all actives have a fitted effect of over 45% in size). An outline of the steps: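 NIH/3T3-derived Gli1-Luc reporter cells plated 4 h, dosed with compound, then stimulated with conditioned medium for 24 h at 37 C. Firefly luciferase luminescence read after 30 min with detection reagent at room temperature.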
Experiment [15] has as its target Androgen receptor (Homo sapiens) (UniProt P10275). The experiment can be described thus: qHTS assay to identify small molecule agonists of the androgen receptor (AR) signaling pathway in the presence of an antagonist (AID 1259381; calls by dose curve; further: nearly all actives have a fitted effect of over 15% in size). Summed up: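 MDA-kb2 cells carrying MMTV-luciferase (AR/GR responsive), 3,000 cells/well, co-treated with 3.0 uM nilutamide final. Compounds at 15 concentrations, 16 hr at 37C without CO2. Luciferase luminescence read after 30 min with ONE-Glo.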

The nature of experiment [16]: qHTS assay to identify small molecule agonists of the progesterone receptor (PR) signaling pathway - cell viability counter screen (AID 1346799; calls by dose curve; further: nearly all actives have a fitted effect of over 45% in size). Summed up: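 Cytotoxicity in PR-bla HEK293T cells: 16 h compound, 37C; CellTiter-Glo added post-FRET read; luminescence after 30 min RT.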
Experiment [17] can be described thus: qHTS assay to identify small molecule antagonists of the TGF-beta/Smad signaling pathway - cell viability counter screen (AID 1346824). Further: nearly all actives have a fitted effect of over 50% in size. Summed up:
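Cytotoxicity counter-screen run in the same wells as the beta-lactamase Smad reporter read: CellTiter-Glo luminescence after 30 min at room temperature. HEK 293T SBE-bla cells had 5 hr compound exposure at 37 C with TGF-beta1 (0.25 ng/mL stock).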

Experiment [18] in a line: qHTS assay to identify small molecule agonists of the TGF-beta/Smad signaling pathway - cell viability counter screen (AID 1346829). Further: top concentration of the series differs between compounds; nearly all actives have a fitted effect of over 45% in size. An outline of the steps: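 CellTiter-Glo luminescence readout; SBE-bla HEK 293T cells, overnight plating, compound 5 hr at 37 C/5% CO2, then bla substrate 2 hr RT, then CellTiter-Glo 30 min RT.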
In experiment [19] the target is Estrogen receptor beta (Homo sapiens) (UniProt Q92731). Kind of experiment: qHTS assay to identify small molecule agonists of the estrogen receptor beta (ER-beta) signaling pathway (AID 1259377; active means well fitted activation curve with a large enough effect in the signal ratio in the repeat runs, not every such curve was filed as active; the % refers to the signal ratio). Summed up: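 In HEK293T cells bearing a UAS-beta-lactamase reporter under ER-beta control, DMSO-delivered compounds were incubated for 16 hr at 37C. Activity was detected as fluorescence 2 hours after LiveBLAzer B/G FRET substrate addition.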
Chain of Estrogen receptor beta (Homo sapiens) (Q92731 whole entry, looked up): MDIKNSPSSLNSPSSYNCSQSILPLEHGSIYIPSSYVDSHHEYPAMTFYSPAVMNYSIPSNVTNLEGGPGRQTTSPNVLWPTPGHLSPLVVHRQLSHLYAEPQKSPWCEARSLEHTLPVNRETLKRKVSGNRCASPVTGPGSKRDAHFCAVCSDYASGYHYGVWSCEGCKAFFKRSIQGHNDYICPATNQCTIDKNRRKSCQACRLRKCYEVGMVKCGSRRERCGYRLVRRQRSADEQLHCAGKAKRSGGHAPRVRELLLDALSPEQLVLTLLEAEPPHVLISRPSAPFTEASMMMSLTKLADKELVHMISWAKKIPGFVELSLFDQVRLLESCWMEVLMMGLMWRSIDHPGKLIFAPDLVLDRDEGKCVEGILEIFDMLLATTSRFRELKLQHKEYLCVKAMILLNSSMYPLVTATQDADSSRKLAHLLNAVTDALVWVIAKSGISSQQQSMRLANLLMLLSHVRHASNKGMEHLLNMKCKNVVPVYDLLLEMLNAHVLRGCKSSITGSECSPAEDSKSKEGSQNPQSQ

Experiment [20] has the same target. Kind of experiment: qHTS assay to identify small molecule antagonists of the estrogen receptor beta (ER-beta) signaling pathway (AID 1259378; active means well fitted inhibition curve with a large enough effect in the signal ratio in the repeat runs, not every such curve was filed as active; the % refers to the signal ratio). An outline of the steps:
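Antagonist mode: compounds added to beta-lactamase reporter HEK293T ER-beta-UAS cells stimulated with E2 (1nM final), 16 hr at 37C. LiveBLAzer B/G FRET substrate, 2 hours room temperature, fluorescence read-out.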

The structures appear in SMILES notation. Unmarked numbers belong to inactive results. Inconclusive results are not listed. Activity calls are given as the source filed them. Unless noted, the call rests on the fitted dose curve; in most records, active means well fitted curve in the direction sought with a large enough effect in the repeat runs; inconclusive means weak or mixed curves; inactive means no such curve, though single readings can be large; an effect the other way counts as inactive or inconclusive.

Chain of Thyrotropin-releasing hormone receptor (Homo sapiens) (P34981 whole entry, looked up): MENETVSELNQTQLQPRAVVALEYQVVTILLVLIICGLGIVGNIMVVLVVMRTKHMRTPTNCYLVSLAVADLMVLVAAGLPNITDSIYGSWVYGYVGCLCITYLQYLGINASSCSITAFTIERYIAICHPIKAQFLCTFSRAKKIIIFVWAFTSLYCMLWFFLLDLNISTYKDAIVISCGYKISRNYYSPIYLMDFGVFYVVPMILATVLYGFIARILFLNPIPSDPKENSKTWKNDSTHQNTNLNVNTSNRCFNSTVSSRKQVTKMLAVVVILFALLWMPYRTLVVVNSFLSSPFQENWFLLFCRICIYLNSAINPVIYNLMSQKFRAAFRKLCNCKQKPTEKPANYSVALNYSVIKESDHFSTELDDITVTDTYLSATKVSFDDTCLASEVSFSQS
Chain of Progesterone receptor (Homo sapiens) (P06401 whole entry, looked up): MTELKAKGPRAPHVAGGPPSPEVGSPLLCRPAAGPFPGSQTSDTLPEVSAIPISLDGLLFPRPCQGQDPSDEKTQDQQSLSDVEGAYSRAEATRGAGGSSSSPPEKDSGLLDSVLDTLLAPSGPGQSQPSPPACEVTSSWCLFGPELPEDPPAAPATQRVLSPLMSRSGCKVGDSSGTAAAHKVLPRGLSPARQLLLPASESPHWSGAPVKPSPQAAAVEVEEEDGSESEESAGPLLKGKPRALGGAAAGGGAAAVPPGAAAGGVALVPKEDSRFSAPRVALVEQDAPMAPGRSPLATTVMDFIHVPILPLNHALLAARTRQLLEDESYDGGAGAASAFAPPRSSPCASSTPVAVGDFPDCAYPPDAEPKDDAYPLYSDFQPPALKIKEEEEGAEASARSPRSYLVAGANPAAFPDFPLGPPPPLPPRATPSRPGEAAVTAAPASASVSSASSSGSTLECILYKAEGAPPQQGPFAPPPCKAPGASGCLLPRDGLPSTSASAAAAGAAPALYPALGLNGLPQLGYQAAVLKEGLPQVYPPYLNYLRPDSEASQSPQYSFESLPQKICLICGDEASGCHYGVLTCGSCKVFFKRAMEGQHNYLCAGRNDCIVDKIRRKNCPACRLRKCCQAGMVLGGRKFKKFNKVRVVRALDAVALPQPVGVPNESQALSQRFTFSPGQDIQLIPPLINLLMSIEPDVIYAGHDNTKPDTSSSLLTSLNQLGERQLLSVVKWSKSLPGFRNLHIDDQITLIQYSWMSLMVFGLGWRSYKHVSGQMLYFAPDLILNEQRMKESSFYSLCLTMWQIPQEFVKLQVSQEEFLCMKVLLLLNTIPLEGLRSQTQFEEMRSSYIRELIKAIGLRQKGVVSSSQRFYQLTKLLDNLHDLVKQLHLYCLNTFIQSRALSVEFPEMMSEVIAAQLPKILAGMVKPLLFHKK
Chain of Thyrotropin receptor (Homo sapiens) (P16473 whole entry, looked up): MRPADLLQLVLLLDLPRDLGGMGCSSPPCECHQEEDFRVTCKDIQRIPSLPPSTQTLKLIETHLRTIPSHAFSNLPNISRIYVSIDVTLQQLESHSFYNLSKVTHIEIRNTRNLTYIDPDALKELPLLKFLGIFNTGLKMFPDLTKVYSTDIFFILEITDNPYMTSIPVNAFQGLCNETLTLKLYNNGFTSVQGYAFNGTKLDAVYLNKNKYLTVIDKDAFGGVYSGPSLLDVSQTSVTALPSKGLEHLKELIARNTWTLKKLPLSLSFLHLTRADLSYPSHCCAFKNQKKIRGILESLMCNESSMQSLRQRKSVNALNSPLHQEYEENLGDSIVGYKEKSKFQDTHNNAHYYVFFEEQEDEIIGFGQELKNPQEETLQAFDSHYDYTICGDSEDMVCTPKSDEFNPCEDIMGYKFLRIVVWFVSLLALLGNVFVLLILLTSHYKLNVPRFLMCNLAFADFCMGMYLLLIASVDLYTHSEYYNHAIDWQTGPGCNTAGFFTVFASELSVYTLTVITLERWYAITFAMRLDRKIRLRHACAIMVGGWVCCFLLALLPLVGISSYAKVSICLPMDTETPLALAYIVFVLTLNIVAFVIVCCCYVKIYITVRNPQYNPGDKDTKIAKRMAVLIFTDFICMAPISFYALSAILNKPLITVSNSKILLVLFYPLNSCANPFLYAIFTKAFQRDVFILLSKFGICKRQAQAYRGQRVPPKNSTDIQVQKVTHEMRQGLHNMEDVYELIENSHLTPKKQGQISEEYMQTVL
Chain of Estrogen receptor (Homo sapiens) (P03372 whole entry, looked up): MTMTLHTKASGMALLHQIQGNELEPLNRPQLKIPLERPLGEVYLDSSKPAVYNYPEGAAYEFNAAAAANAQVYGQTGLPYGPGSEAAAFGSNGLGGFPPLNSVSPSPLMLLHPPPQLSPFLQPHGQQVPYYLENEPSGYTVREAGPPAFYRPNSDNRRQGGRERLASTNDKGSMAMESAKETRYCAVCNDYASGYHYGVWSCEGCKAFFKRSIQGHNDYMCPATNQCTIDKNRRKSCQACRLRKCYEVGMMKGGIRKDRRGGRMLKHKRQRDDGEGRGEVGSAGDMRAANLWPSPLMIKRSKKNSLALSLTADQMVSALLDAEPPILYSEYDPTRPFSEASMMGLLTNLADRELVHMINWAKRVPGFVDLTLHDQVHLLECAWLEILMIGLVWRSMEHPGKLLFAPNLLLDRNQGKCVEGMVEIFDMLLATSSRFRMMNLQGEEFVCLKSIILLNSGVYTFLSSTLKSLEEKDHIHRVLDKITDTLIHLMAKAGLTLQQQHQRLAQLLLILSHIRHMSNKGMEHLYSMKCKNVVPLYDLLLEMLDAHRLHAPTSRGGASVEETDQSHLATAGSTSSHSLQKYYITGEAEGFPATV
Chain of Androgen receptor (Homo sapiens) (P10275 whole entry, looked up): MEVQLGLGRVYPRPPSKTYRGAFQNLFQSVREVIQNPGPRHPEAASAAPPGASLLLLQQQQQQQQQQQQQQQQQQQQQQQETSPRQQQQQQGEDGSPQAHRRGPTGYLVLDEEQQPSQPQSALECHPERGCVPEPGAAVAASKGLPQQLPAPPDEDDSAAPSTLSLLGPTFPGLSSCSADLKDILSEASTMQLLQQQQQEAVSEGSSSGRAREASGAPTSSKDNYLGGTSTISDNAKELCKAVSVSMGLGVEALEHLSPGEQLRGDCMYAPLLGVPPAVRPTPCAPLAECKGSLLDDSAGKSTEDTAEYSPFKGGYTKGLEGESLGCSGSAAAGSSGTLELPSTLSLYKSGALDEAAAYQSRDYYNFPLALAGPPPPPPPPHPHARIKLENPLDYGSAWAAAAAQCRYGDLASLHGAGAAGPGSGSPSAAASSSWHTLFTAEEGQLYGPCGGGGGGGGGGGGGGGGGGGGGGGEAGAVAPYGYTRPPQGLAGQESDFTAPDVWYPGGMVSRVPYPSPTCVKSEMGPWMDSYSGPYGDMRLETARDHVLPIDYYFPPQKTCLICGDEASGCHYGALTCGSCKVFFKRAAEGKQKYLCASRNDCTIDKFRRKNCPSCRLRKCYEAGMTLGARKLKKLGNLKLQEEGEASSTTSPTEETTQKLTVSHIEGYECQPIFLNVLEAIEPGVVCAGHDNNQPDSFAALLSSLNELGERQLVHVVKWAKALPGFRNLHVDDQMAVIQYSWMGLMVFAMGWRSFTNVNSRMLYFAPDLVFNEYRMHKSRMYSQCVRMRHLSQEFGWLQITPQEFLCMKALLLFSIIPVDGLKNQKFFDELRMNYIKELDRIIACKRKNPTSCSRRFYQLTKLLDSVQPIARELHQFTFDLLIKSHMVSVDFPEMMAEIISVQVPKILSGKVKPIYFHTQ

As for `COC(=O)C1=C(C)NC(C)=C(C(=O)OCC(C)=O)C1c1ccccc1[N+](=O)[O-]` (configuration not stated), the Potency entry in [1], in experiment [2], in experiment [3], in experiment [4], in experiment [5] and in experiment [7] was “inactive” in each case. The Potency result in experiment [9], in experiment [10] and in experiment [11] was “inactive” in each case. Further, the compound was classed as inactive in experiment [6], in experiment [8], in experiment [12] and in experiment [13].

`Cc1nc(-c2ccc(OCC(C)C)c(C#N)c2)sc1C(=O)O`: the Potency result in experiment [14], in experiment [2], in experiment [15], in [5], in experiment [9] and in experiment [11] was “inactive” each time. In addition, the Potency entry in experiment [16] was “inactive”. Further, the result in [6], in experiment [8], in experiment [17] and in experiment [18] was inactive.

As to `O=C(O)Cc1cc(I)c(Oc2cc(I)c(O)c(I)c2)c(I)c1`, the Potency entry in experiment [1], in [2], in [5] and in experiment [11] was “inactive” throughout. Further, the result in [19], in experiment [17], in [18] and in experiment [12] was inactive. The Potency in experiment [10] is 18.9 µM (active).

For `CN(C)CCn1nnnc1SCC1=C(C(=O)O)N2C(=O)[C@@H](NC(=O)Cc3csc(N)n3)[C@H]2SC1`, the Potency entry in experiment [1], in experiment [2], in [15], in [4], in experiment [7] and in experiment [9] was “inactive” throughout. Besides, the Potency entry in experiment [10] and in experiment [16] was “inactive” each time. Also, the result in [6], in experiment [8], in [17], in experiment [12] and in experiment [13] was inactive.

On to `CC/C=C\C#N`, for which the Potency entry in experiment [1], in experiment [20], in experiment [2], in [3], in experiment [4] and in experiment [5] was “inactive” each time. Also, the Potency result in [7], in [10], in experiment [11] and in experiment [16] was “inactive” throughout. Further, the compound was called inactive in experiment [19], in experiment [6], in experiment [8], in experiment [17], in experiment [18] and in [12]. Besides, the compound was classed as inactive in experiment [13].

Turning to `CC(CCO)CCCC(C)(C)O` (configuration not stated), the Potency result in experiment [1], in experiment [20], in [2], in experiment [3], in [4] and in experiment [9] was “inactive” in each case. Besides, the Potency result in experiment [10], in experiment [11] and in [16] was “inactive” in each case. Moreover, the call in [19], in [17], in experiment [18], in experiment [12] and in experiment [13] was inactive.

For the compound `C=CC(=O)OCCCCCC`, the Potency result in [1], in experiment [14], in experiment [2], in experiment [7], in experiment [9] and in experiment [10] was “inactive” each time. Moreover, the Potency result in experiment [11] and in experiment [16] was “inactive” each time. Also, the compound was classed as inactive in [6], in experiment [8], in [17], in experiment [18], in experiment [12] and in experiment [13].

In the case of `CC(C)(O)C(=O)c1ccc(OCCO)cc1`, the Potency result in experiment [1], in experiment [20], in experiment [2], in experiment [3], in experiment [4] and in experiment [5] was “inactive” each time. In addition, the Potency entry in [9], in [10], in experiment [11] and in experiment [16] was “inactive” in each case. The result in experiment [19], in experiment [8], in [17], in [18], in experiment [12] and in experiment [13] was inactive.

The values above are taken from PubChem BioAssay (Tox21).
